Assay outcomes from PubChem.
Only some compounds are listed: those with a hit (about 10% of all), similar ones and a draw of the others.
JMJD2A Tudor inh – JMJD2A Tudor domain (human) inhibition | AID 504339 | AlphaScreen JMJD2A-Tudor / H3K4me3 peptide binding | actives 4.4% (n = 390,000) | O75164 | Potency, µM (highest dose often 114 µM), without a hit: at the highest dose activity change, negative = inhibition, usual class: inhibitors; further: on the % scale 0 is the no-effect control and ±100 the full control effect; nearly all actives have a fitted effect of over 50% in size
BAZ2B block – BAZ2B (human) inhibition | AlphaScreen BAZ2B-H3K14Ac peptide displacement | Potency, µM (titrated, usually from 114 µM), inactives show at the highest dose activity change, negative = inhibition, actives largely listed as inhibitors | actives 4.4% (n = 360,000) | AID 504333; further: on the % scale 0 is the no-effect control and ±100 the full control effect; nearly all actives have a fitted effect of over 60% in size
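Complex of BAZ2B and biotin-H3K14Ac (50 nM apiece) forms over 30 min at RT, then faces library compounds up to 110 uM for another 30 min; AlphaScreen beads added, 20 min dark incubation, luminescence read.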
G9a block – G9a (human) methyltransferase inhibition | G9a H3K9 monomethylation, AlphaScreen, 2 h | Potency, µM (highest dose often 102 µM), for inactives: at the highest dose activity, negative = inhibition, actives largely listed as inhibitors | actives 8.8% (n = 350,000) | AID 504332; further: on the % scale 0 is the no-effect control and ±100 the full control effect; nearly all actives have a fitted effect of over 75% in size
Target sequence (Q96KQ7 913-1193 limits assumed): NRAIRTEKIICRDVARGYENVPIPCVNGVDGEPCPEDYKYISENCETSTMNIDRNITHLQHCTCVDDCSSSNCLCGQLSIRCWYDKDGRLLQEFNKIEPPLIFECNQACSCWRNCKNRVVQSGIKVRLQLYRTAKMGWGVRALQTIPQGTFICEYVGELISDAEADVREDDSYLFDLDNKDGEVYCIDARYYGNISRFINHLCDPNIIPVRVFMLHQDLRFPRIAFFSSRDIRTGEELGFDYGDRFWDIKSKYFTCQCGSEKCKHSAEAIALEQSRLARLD
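AlphaScreen read-out: biotin-H3K9 peptide (500 nM) methylation by 20 nM enzyme with 20 uM SAM, 2 h at room temperature after 15 min compound preincubation; anti-monomethyl H3K9 antibody plus donor/acceptor beads, 10 min dark.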
GLS inh – blocks human kidney-isoform glutaminase activity | O94925 | GLS enzymatic activity, qHTS titration | Potency, µM (titrated, usually from 45.5 µM), for inactives: top-dose activity change, negative = inhibition, most hits filed as inhibitors | actives 0.21% (n = 410,000) | AID 624170; further: on the % scale 0 is the no-effect control and ±100 the full control effect
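hKGA; 45 mM KH2PO4 pH 8.2 + 0.02% Tween-20; cpd via pin tool; 1 mM Gln soln; GluOx/HRP/Amplex Red; RT 30 min; fluor. t0 & final.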
HP1b chromo inh – blocks HP1-beta chromodomain binding to methylated histone tails; P83916; actives 0.56% (n = 390,000); AlphaScreen HP1-beta / biotin-H3K9me3 peptide binding; AID 540317; Potency, µM (doses to about 114 µM), for the others: at the highest dose activity change, negative = inhibition, most hits filed as inhibitors; further: nearly all actives have a fitted effect of over 70% in size
Target sequence (P83916 whole entry, looked up): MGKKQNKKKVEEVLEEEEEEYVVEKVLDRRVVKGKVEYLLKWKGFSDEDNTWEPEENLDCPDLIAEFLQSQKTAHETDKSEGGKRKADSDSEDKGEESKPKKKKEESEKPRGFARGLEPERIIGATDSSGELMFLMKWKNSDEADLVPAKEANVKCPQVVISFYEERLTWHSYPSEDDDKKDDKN
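AlphaScreen: HP1-beta (50 nM) preformed 30 min with biotin-H3(1-18)K9me3 peptide (50 nM) in PBS pH 7.4, 0.01% Tween-20. Compound added for 30 min at RT, then streptavidin donor/nickel chelate acceptor beads (10 ug/mL) for 30 min.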
L3MBTL1 inh – L3MBTL1 (human) inhibition; AlphaScreen L3MBTL1–H3K9me1 peptide binding; AID 485360; actives 0.66% (n = 230,000); Q9Y468; Potency, µM (series often up to 57.1 µM), inactives show at the highest dose activity, negative = inhibition, usual class: inhibitors; further: on the % scale 0 is the no-effect control and ±100 the full control effect; nearly all actives have a fitted effect of over 60% in size
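L3MBTL1 50 nM + b-AHA-H3(1-15)K9me1 75 nM, 30 min RT; compound added, 30 min RT; streptavidin donor/Ni-chelate acceptor beads 10 ug/mL each final, 30 min RT dark; AlphaScreen read.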
* = called active by the depositor; ? = inconclusive; . = no result given; [ ] = another dose, or the depositor's remark. The call rests on the fitted dose curve; in most records, active means well fitted curve in the direction sought with a large enough effect; inconclusive means small, poorly fitted or top-dose-only effect, or another doubt; inactive means no such curve, though single readings can be large; an effect the other way counts as inactive or inconclusive. Potency means the concentration at half of the fitted maximal effect.

SMILES	JMJD2A Tudor inh	BAZ2B block	G9a block	GLS inh	HP1b chromo inh	L3MBTL1 inh
CCOc1ccc(NS(=O)(=O)c2ccc3[nH]c4c(c3c2)CCCCC4)cc1	28µM*	-27%[57.1 µM]	?	1%	-14%	.
CCOc1ccccc1OCCCOc1ccc(C)cc1Br	92%	123%	.	5%	230%	47%
Nc1nc(-c2ccc3c(c2)CCCC3)cs1	?	45µM*	18µM*	8%	-33%	-1%
Cc1ccc(/C=C/C2=Cc3c(sc(NC(=O)CSc4n[nH]c(N)n4)c3C#N)C(C)(C)C2)o1	.	?	8.9µM*	.	.	?
c1ccc2c(N3CCCCC3)nc(N3CCCC3)nc2c1	13%	12%	-6%[12.7 µM]	-2%	54%	12%
CC(C)CCNC(=O)c1ccccc1SCC(=O)NC1CCCCCCC1	-2%	-9%	3%[12.7 µM]	-16%	37%	8%
O=[N+]([O-])c1ccc(/C=N/Nc2nc(N3CCCCC3)nc(N3CCCCC3)n2)cc1	?	?	.	0%	3%	6%
CCC(Oc1ccccc1)C(=O)NC1C(=O)N2C1SC(C)(C)C2C(=O)O (stereo not given)	-8%	-3%	34%[59 µM]	25µM*	13%	-2%
COc1ccccc1-n1nnnc1SCC(=O)NCC1CCCO1 (stereo not given)	-10%	1%	56µM*	-7%	26%	8%
CCOc1ccc(-n2c(=O)c3c(C)c(C)sc3n(Cc3c(F)cccc3Cl)c2=O)cc1	-5%	1%	9%[59 µM]	1%	26%	.
COc1cc(C=NNc2ccccc2)ccc1OC(=O)c1ccccc1	.	.	.	3%	.	.
CCOc1ccc(C2C(=O)N(C3CCCCCC3)CC(=O)N2CCc2ccccc2)cc1OC (stereo not given)	-27%	-13%	?	-12%	-15%	.
Cn1c(=O)c(C(=O)COC(=O)c2cc(C(F)(F)F)nc3ccccc23)c(N)n(Cc2ccccc2)c1=O	.	-26%	?	.	.	-2%
c1ccc(-c2nc3nonc3nc2-c2ccccc2)cc1	40µM*	28µM*	14µM*	-1%	?	?
COc1ccc(NC(=O)CC2C(=O)N(c3cccc(OC)c3)C(=O)N2CCC2=CCCCC2)cc1 (stereo not given)	-15%	-12%	15%[59 µM]	-1%	35%	.
N#CCCN1CCN(S(=O)(=O)c2ccc(S(=O)(=O)NC3CCCC3)cc2)CC1	-6%	7%	35µM*	1%	36%	-14%
CC1CN(CCOc2ccc([N+](=O)[O-])cc2)CC(C)O1 (stereo not given)	6.3µM*	?	2.5µM*	-2%	?	7%
COc1ccc(CCN2CCCC(CN(C)Cc3cc(Cl)c(O)c(OC)c3)C2)cc1 (stereo not given)	-18%	-30%	71µM*	3%	47%	-1%
Cn1nnnc1SCCCNCc1cc(Br)ccc1OCc1ccccc1	-6%	?	-25%[59 µM]	3%	41%	.
CC(C)(C)Cc1nnc(NS(=O)(=O)c2ccccc2)s1	-13%	-19%	79µM*	13%	-1%	5%
Oc1ccccc1C=NN=C1c2ccccc2-c2ccccc21	16µM*	.	.	22%	45µM*	.
CC(=C1C(=O)c2ccccc2C1=O)N1CCN(c2ccc(F)cc2)CC1	-13%	-17%	50µM*	33%	29%	-9%
CCC1(CC)NC(=O)N(CC(=O)Nc2sc3c(c2C(N)=O)CCC3)C1=O	?	50µM*	-2%[12.7 µM]	2%	5%	.
COc1ccc(-c2cc(=O)n(-c3nc4ccccc4[nH]3)[nH]2)cc1	?	28µM*	79µM*	31%	15%	?
CC1CC=CC2C1C(=O)N(Cc1ccccc1)C2c1ccc2ccccc2c1C=Cc1ccccc1 (stereo not given)	-15%	.	.	.	29%	.
SMILES	JMJD2A Tudor inh	BAZ2B block	G9a block	GLS inh	HP1b chromo inh	L3MBTL1 inh
CCOC(=O)c1c(C)[nH]c(C)c1S(=O)(=O)NCC(=O)NCc1ccc(C)cc1	-18%	-2%	4%[59 µM]	0%	27%	.
Cc1ccc(C2=NN=C(NC(=O)CSc3nncn3C)SC2)cc1	?	-13%	22µM*	?	35µM*	-14%
CC(C)c1nn2c(=O)cc(COC(=O)CNC(=O)c3ccccc3)nc2s1	-10%	-11%	28%[59 µM]	-11%	-1%	.
CC(=O)c1cccc(NC(=O)c2cccc(NC(=O)c3ccco3)c2)c1	-15%	79µM*	45µM*	6%	55%	9%
CCC(=O)Nc1ccc(C)cc1-c1nc2ccccc2n(CC(=O)Nc2ccccc2Cl)c1=O	-7%	-6%	6%[59 µM]	-9%	25%	.
CCCOc1ccc(-c2nc(C#N)c(N3CCN(CC)CC3)o2)cc1	?	40µM*	?	10%	50µM*	-18%
Cc1ccccc1OCc1nnc(SCC(=O)NC2CCCCC2)o1	-11%	9%	50µM*	5%	?	.
CCN(C(=O)c1ccc(Cl)cc1[N+](=O)[O-])c1ccccc1C	-19%	-38%	40µM*	-9%	24%	-22%
O=C(NCCCCc1ccccc1)c1cccc(NC(=O)C2CC2)c1	56µM*	.	.	-4%	33%	.
O=C(CSC1=Nc2ccccc2C2=NC(CC(=O)N3CCN(c4ccccc4)CC3)C(=O)N12)NCC1CCCO1 (stereo not given)	-10%	-23%	50µM*	-5%	19%	.
Cc1ccc(Cl)cc1N1CCN(C(=O)CSc2nnc3n2C(C)(C)Cc2ccccc2-3)CC1	89µM*	3%	8.9µM*	-10%	41%	-5%
CO[C@@]1(NC(=O)CSC(F)F)C(=O)N2C(C(=O)O)=C(CSc3nnnn3CCO)CO[C@@H]21	.	.	.	1%	.	.
CCC(=O)NC(c1ccc(OC)c(OC)c1)c1cc(Cl)c2cccnc2c1O (stereo not given)	-24%	40µM*	.	-7%	41%	16%
COc1ccc(N2C(=O)CSC23C(=O)N(CC(=O)Nc2ccccc2F)c2ccccc23)cc1 (stereo not given)	-25%	5%[57.1 µM]	-30%[59 µM]	1%	22%	.
CN(C)S(=O)(=O)c1ccc(SCC(=O)Nc2cccc(S(=O)(=O)N3CCCC3)c2)nc1	-17%	.	.	-1%	32%	.
Cc1cccc2cc(CN(CC3CCCO3)C(=O)c3ccco3)c(=O)[nH]c12 (stereo not given)	-6%	-29%	50µM*	-8%	36%	0%
c1ccc(OCCOCCN2CCOCC2)cc1	-4%	11%	25%	-4%	24%	.
Oc1ccc2ccccc2c1CN1CCCCC1	-15%	.	.	-3%	9%	.
Cn1c2c(c(=O)n(C)c1=O)C(c1ccccc1C(F)(F)F)CC(=O)N2 (stereo not given)	-10%	-2%	7%[59 µM]	-5%	21%	.
Fc1ccc(Nc2c(-c3ccco3)nc3ccccn23)cc1	?	45µM*	?	10%	-28%	-9%
COc1ccc(NC2CCCN(C(=O)CSc3ccccc3)C2)cc1 (stereo not given)	?	?	35µM*	0%	-14%	.
O=C(O)/C=C/C(=O)Nc1ccc(-n2ccc(C(F)(F)F)n2)cc1	-17%	-2%	45µM*	3%	31%	1%
C#CCOCCOCCOCCNc1nc(N2CCN(C(=O)[C@H]([C@@H](C)CC)n3cc([C@@H](N)CO)nn3)CC2)nc(N2CCN(C(=O)[C@H](Cc3cc4ccccc4[nH]3)n3cc([C@@H](N)C(C)CC)nn3)CC2)n1 (stereo not given in full)	.	50µM*	?	.	.	-22%
